# Hits are enriched below; roughly 1.7% of the tested compounds scored in any of these assays.
# PTHR1 agonist – activates the human parathyroid hormone receptor PTHR1; Q03431; HEK293 GP2 PTHR1 cells, GloSensor cAMP luminescence, 1 h; Potency, µM (top dose mostly 115 µM), inactives show top-dose activation, most hits filed as activators; 0.075% of 410,000 active; AID 743266; also: nearly all actives have a fitted effect of over 55% in size
#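 HEK-293-derived GP2 cells expressing PTHR1 and a GloSensor cAMP reporter, 3,000/well, plated overnight, given luciferin plus IBMX (each 0.5 mM as added) for 1 h at 37 °C, then compound for 1 h at 37 °C. Luminescence was read after 15 min at room temperature.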
# GLP1R cytotox – cytotoxicity in counter-screen for GLP-1R inverse agonists. HEK293 cAMP-luciferase reporter cells, luminescence, 24 h. Potency, µM (highest dose often 38.3 µM), for inactives: at the highest dose activity change, negative = inhibition, hits mostly inhibitors. 0.13% of 410,000 active. AID 624418;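 also: loss of luciferase light is scored as toxicity; % is scaled to controls: 0 for no effect and ±100 for the full control effect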
#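 Quantitative HTS format, 1536 wells, 200 cells/uL seeded. Compounds: 23 nL, 24 h, 37 °C. Detection: luciferase reagent, luminescence at 12 min RT; decreased signal taken as cytotoxic.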
# GLP1R inv ag – acts as inverse agonist at human GLP-1 receptor | P43220 | HEK293 GLP-1R CRE-luciferase, luminescence, 24 h; GLP-1R form is constitutively active | Potency, µM (series often up to 38.3 µM), without a hit: top-dose activity change, negative = inhibition, hits mostly inhibitors | 1.6% of 410,000 active | AID 624417; also: % is scaled to controls: 0 for no effect and ±100 for the full control effect; nearly all actives have a fitted effect of over 55% in size
# Target sequence (P43220 whole entry, looked up): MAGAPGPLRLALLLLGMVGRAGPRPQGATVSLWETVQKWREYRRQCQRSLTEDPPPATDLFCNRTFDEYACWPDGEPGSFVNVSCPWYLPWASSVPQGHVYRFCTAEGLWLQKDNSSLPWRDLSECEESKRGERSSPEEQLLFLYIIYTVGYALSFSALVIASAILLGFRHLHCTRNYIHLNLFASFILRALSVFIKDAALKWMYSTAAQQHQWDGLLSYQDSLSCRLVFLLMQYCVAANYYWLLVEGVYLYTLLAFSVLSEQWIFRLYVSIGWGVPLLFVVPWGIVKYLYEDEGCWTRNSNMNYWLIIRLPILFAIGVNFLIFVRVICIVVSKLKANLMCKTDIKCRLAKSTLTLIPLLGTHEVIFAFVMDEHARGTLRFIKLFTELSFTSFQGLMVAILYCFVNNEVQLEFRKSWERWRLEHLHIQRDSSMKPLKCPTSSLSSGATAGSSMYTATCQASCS
#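 Luminescence readout: a drop in cAMP-driven luciferase signal flags inverse agonism at a constitutively active GLP-1R stably expressed in HEK293. Compound exposure lasted 24 hr at 37 deg C, 5% CO2.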
# GLP-1R agonist – agonists of human GLP-1 receptor | P43220 | HEK293 GLP-1R CRE-luciferase, luminescence, 4-6 h; cells express a hypersensitive GLP-1R form | Potency, µM (series often up to 45.6 µM), for inactives: at the highest dose activation, hits mostly activators | 0.007% of 380,000 active; also: % of control where 0% means no effect
# * marks the source's active call; other numbers are inactive results; i = inactive; ? = inconclusive; · = no result shown; [ ] = remark or other dose. Calls follow the shape of the dose curve; as a rule, active = well fitted curve in the direction sought with a large enough effect; inconclusive = small, poorly fitted or top-dose-only effect, or another doubt; inactive = no such curve, though single readings can be large; an effect the other way counts as inactive or inconclusive. Potency is read from the fitted curve at half-maximal effect.
SMILES,PTHR1 agonist,GLP1R cytotox,GLP1R inv ag,GLP-1R agonist
CCN1CCN(c2cc3c(cc2F)c(=O)c(S(=O)(=O)c2cc(C)cc(C)c2)cn3CC)CC1,10%,-8%,7%,·
COc1ccc(C(=O)NCC(c2ccco2)N2CCc3ccccc32)c(OC)c1 (centres undefined),-5%,-2%,8.9µM*,17%
CC1CCN(c2ccc(-c3cccc(NC(=O)c4ccco4)c3)nn2)CC1,-20%,-15%,11µM*,13%
COc1ccc(CCNC(=O)c2cc(-c3ccccc3)nc3ccccc23)cc1OC,i,-2%,19%,17%
CC(=O)Nc1ccc(SC[C@H](C)CN2CC[C@H](C(C)(C)C)CCC2=O)cc1,-89%,-32%,10µM*,4%
CCN(CC)C(=O)Cn1c(SCCOc2ccc(Cl)cc2)nc2ccccc21,-23%,-13%,?,·
CCOC(=O)c1ccc(N2C(=O)c3n[nH]c(-c4ccco4)c3C2c2ccc(F)cc2)cc1 (centres undefined),-19%,-24%,?,-6%
Cc1ccc2c(CN3CCN(C(=O)c4ccc(Br)cc4)CC3)cc(=O)oc2c1,-2%,-14%,-4%,·
COc1ccc(C(=O)N(Cc2sccc2C)C2CCS(=O)(=O)C2)cc1Cl (centres undefined),-7%,-10%,1%,·
CN(C)CCOC1c2ccccc2CCc2ccc3ccccc3c21 (centres undefined),-12%,?,5.6µM*,2%
COc1ccc(CCNC(=O)Cn2nnc(-c3cccc(C(F)(F)F)c3)n2)cc1OC,i,-4%,-2%,·
C[C@H]1NCc2cc(-c3ccc4c(=O)c(C(=O)O)cn(C5CC5)c4c3OC(F)F)ccc21,·,·,·,-2%
CCOc1ccc(C(C(=O)NCC2CCCO2)N(C(=O)c2snc(C(N)=O)c2N)c2ccc(F)cc2)cc1 (centres undefined),i,1%,-24%,3%
Cc1cc(NC(=O)CSc2nc3cc(Cl)ccc3o2)no1,i,?,2.5µM*,5%
COc1cccc(C2NC(=S)NC3=C2CCc2ccccc23)c1 (centres undefined),-2%,4µM*,?,-13%
CC#CCC(C)[C@H](O)/C=C/C1[C@H](O)C[C@@H]2C/C(=C\CCCC(=O)O)C[C@H]12 (some centres undefined),·,·,·,-4%
Oc1ccc(CNc2ccccc2)c2cccnc12,i,?,6.3µM*,-10%
COc1ccc(S(=O)(=O)NCC(c2ccco2)N2CCc3ccccc32)cc1 (centres undefined),-30%,-7%,6.3µM*,-1%
CC1C(=O)C(C)C(c2cc(Br)ccc2O)NC1c1cc(Br)ccc1O (centres undefined),-3%,?,5µM*,7%
CCOc1ccc(NC(=O)NC23CC4CC(CC(C4)C2)C3)cc1,-92%,-8%,2.5µM*,9%
CCCCN(C)CCNC(=S)Nc1ccc2nc(N3CCN(CC)CC3)cc(C)c2c1,24%,5µM*,1.1µM*,11%
CCOc1ccccc1NS(=O)(=O)c1c(-c2ccc(C)cc2)csc1C(=O)OC,i,1%,11µM*,·
CC1CC(C)CN(S(=O)(=O)c2ccc(NC(=O)CN3CCCCCC3)cc2)C1 (centres undefined),-4%,?,11µM*,11%
CCOC(=O)c1ccc(N2C(=O)c3n[nH]c(-c4ccco4)c3C2c2ccc(OCC)cc2)cc1 (centres undefined),-36%,-29%,11µM*,·
CCOC(=O)c1c(NC(=O)C2COc3ccccc3O2)sc2c1CC(C)(C)NC2(C)C (centres undefined),i,-28%,3.2µM*,5%
SMILES,PTHR1 agonist,GLP1R cytotox,GLP1R inv ag,GLP-1R agonist
O=C(Nc1ccccc1)N(Cc1ccc(Cl)cc1)CC(O)C(F)(F)F (centres undefined),i,-19%,10µM*,12%
N#Cc1nc(Cc2cccc3ccccc23)oc1N1CCCCC1,i,88%,10µM*,13%
CCCC(=O)Nc1ccc(C(=O)Nc2cc(C(F)(F)F)ccc2Cl)cc1,i,?,6.3µM*,-2%
CCCCN(CCCNC(=O)c1ccc(Sc2ccc(Cl)cc2)c(NC(C)=O)c1)c1ccccc1,i,-4%,?,·
CCCCN(CCCC)CCNC(=O)c1cn(C)c2ccc(S(=O)(=O)N3CCOCC3)cc2c1=O,i,5%,-6%,·
COc1cc2c(cc1O)CCN[C@@]21CS[C@H]2c3c(OC(C)=O)c(C)c4c(c3C(COC1=O)N1C2C2c3c(cc(C)c(OC)c3O)CC([C@@H]1O)N2C)OCO4 (some centres undefined),·,·,·,-14%
COc1ccc(CNC(c2ccccc2)c2ccc(Cl)cc2)cc1 (centres undefined),-5%,0%,?,5%
O=C(Nc1ccc(Cl)c(Cl)c1)C1=Cc2ccccc2OC1,-81%[57.5 µM],-27%,10µM*,-20%
Cc1cccc(S(=O)Cc2ccc(C(=O)NC3CCCCCC3)o2)c1 (centres undefined),0%,-20%,-5%,·
Cc1ccc(-c2nc(-c3cc4c([nH]c3=O)CC(C)(C)CC4=O)sc2C)cc1,-4%,-6%,4%,·
O=S(=O)(/C(=C/c1ccc(C(F)(F)F)cc1)c1nc2ccccc2[nH]1)c1ccccc1,-8%,7.9µM*,1.8µM*,-7%
C(=N\N1CCN(C2c3ccccc3-c3ccccc32)CC1)/c1ccccn1,-4%,16%,-13%,-13%
OC1(c2ccccc2)CC(c2ccccc2)c2ccccc2O1 (centres undefined),-36%,?,11µM*,1%
CCN(C(=O)CC(C)C)c1nnc(Cn2nnc3ccccc32)s1,-2%,2%,40%,11%
O=C(c1cc2cc(Cl)ccc2oc1=O)N1CCCCCCC1,-3%,3%,-3%,-2%
Cc1cccc(NNC(=O)C(=O)NNc2cccc(C)c2)c1,i,-16%,?,-4%
O=C1c2ccccc2-c2onc3ccc(NCc4ccco4)c1c23,-33%,11µM*,?,15%
Cc1ccc(C(=O)c2cn(Cc3ccccc3F)c3cc4c(cc3c2=O)OCO4)cc1,i,2%,8%,·
C=C1C(=O)O[C@@H]2[C@H]1CC[C@H](C)[C@]1(O)CCC(=O)[C@@]21C,-28%,?,8.9µM*,-7%
CC(=O)c1cccc(NC(=O)NCCc2ccc(Cl)cc2)c1,i,-11%,?,-2%
C/C(=N\NC(=O)c1ccccc1)c1ccccc1F,i,13%,22%,4%
CCOc1ccc(C(=O)Nc2nnc(S(=O)(=O)N(CC)c3ccccc3C)s2)cc1,-6%,-21%,?,·
O=C(Nc1ccc([N+](=O)[O-])cc1)C(c1ccccc1)c1ccccc1,-24%,-18%,2.2µM*,-2%
COc1ccc(OCc2cc(C(=O)NCC3CCOCC3)no2)c(Cl)c1,-30%,-9%,-22%,16%
COc1ccc(C2C(=O)N(C3CCCCC3)CC(=O)N2CCc2ccc(C)cc2)cc1OC (centres undefined),i,-3%,-18%,·

# Screening data (PubChem BioAssay)
